1 molecule from ChEMBL document CHEMBL2218924, “A broad activity screen in support of a chemogenomic map for kinase signalling research and drug discovery” (Biochem J, 2013) can be followed below.

Experiment [1] concerns the target T1, Ephrin type-A receptor 3 (Homo sapiens) (UniProt P29320).
T1 sequence (whole entry): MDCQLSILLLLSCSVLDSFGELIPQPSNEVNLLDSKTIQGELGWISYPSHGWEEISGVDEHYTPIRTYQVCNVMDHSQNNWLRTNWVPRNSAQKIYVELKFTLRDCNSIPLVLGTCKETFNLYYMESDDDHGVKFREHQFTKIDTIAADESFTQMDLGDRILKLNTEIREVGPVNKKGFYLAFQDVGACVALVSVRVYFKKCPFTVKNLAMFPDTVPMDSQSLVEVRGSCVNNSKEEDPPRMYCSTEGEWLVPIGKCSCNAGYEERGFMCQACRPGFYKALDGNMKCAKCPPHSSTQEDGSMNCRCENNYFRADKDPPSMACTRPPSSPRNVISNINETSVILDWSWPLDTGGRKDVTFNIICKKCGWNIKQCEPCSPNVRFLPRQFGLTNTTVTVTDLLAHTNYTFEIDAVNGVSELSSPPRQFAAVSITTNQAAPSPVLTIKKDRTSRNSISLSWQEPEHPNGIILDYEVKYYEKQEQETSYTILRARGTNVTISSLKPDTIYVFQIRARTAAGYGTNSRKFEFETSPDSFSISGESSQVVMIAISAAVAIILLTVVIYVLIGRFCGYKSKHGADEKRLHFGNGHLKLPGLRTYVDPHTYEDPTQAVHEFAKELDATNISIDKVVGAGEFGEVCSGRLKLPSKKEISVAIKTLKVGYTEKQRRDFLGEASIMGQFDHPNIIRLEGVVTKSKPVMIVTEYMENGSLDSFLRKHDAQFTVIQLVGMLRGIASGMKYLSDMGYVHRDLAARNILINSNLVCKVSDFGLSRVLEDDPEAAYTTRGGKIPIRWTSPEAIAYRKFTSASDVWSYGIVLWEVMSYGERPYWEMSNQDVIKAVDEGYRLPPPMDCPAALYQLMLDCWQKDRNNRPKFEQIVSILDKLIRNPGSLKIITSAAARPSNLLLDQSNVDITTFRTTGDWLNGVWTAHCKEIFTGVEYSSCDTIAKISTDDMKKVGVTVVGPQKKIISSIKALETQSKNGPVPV
Conditions: at 10 µM; call rule not given here.

The target of experiment [2] is Ephrin type-A receptor 4 (Homo sapiens) (UniProt P54764). Conditions: at 10 µM.
Experiment [3] deals with Ephrin type-A receptor 7 (Homo sapiens) (UniProt Q15375). Conditions: at 1 µM.
Experiment [4] has the same target. As to conditions: at 10 µM.
Experiment [5] addresses T2, Ephrin type-A receptor 8 (Homo sapiens) (UniProt P29322).
T2 sequence (whole entry): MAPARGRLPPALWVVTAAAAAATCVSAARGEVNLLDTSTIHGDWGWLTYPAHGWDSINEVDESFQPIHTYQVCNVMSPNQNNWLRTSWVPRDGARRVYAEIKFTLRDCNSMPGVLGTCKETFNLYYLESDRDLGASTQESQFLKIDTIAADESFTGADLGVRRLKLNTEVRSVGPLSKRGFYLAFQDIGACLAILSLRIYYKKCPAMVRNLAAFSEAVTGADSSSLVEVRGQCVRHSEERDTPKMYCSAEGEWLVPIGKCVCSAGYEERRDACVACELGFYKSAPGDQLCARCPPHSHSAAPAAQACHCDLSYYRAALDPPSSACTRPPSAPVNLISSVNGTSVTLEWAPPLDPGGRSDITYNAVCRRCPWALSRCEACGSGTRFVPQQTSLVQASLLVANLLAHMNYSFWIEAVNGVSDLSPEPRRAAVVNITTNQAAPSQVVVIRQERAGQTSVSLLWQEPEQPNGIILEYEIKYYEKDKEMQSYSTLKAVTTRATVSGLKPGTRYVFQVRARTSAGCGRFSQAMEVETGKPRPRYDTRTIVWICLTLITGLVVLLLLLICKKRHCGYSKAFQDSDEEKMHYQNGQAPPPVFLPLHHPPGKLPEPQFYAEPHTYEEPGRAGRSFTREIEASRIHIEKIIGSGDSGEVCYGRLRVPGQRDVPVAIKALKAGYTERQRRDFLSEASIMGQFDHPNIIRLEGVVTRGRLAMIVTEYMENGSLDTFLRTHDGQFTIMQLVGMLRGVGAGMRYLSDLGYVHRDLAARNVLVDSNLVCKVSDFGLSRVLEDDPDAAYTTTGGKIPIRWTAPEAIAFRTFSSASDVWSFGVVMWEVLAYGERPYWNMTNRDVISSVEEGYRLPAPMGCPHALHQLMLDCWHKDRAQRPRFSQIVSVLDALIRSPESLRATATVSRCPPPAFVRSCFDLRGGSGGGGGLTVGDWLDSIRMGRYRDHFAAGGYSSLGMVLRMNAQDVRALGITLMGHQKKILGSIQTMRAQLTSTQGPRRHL
Conditions: at 1 µM.

Experiment [6] deals with T2, Ephrin type-A receptor 8 (Homo sapiens). As to conditions: at 10 µM.
For experiment [7], the target named is T3, Ephrin type-B receptor 1 (Homo sapiens) (UniProt P54762).
T3 sequence (whole entry): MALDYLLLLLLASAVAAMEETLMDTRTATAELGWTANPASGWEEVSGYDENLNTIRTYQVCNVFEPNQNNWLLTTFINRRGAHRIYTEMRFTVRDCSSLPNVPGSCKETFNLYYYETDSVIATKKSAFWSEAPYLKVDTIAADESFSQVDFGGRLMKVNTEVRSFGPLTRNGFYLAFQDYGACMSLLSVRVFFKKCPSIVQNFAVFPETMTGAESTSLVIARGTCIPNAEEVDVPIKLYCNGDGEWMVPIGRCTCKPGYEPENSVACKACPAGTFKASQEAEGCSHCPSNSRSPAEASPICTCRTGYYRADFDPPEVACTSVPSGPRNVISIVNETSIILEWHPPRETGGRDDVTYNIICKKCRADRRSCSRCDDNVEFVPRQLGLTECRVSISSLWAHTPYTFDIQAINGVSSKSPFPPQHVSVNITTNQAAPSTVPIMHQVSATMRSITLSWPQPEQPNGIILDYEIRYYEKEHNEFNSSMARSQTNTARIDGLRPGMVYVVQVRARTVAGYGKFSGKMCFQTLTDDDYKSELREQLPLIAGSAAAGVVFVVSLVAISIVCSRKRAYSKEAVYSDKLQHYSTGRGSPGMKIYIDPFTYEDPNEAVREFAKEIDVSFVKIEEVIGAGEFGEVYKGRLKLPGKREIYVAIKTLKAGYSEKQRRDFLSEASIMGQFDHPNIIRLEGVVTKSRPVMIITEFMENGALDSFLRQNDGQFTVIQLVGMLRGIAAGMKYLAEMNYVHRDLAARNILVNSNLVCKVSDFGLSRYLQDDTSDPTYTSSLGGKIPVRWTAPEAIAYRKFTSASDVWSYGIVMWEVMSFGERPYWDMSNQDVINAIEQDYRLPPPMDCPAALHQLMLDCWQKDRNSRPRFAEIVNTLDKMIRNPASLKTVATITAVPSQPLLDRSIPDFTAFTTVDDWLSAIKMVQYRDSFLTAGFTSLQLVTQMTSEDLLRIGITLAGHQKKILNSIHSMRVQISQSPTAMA
As to conditions: at 1 µM.

Experiment [8] deals with T3, Ephrin type-B receptor 1 (Homo sapiens). As to conditions: at 10 µM.
In experiment [9] the target is T4, Ephrin type-B receptor 3 (Homo sapiens) (UniProt P54753).
T4 sequence (whole entry): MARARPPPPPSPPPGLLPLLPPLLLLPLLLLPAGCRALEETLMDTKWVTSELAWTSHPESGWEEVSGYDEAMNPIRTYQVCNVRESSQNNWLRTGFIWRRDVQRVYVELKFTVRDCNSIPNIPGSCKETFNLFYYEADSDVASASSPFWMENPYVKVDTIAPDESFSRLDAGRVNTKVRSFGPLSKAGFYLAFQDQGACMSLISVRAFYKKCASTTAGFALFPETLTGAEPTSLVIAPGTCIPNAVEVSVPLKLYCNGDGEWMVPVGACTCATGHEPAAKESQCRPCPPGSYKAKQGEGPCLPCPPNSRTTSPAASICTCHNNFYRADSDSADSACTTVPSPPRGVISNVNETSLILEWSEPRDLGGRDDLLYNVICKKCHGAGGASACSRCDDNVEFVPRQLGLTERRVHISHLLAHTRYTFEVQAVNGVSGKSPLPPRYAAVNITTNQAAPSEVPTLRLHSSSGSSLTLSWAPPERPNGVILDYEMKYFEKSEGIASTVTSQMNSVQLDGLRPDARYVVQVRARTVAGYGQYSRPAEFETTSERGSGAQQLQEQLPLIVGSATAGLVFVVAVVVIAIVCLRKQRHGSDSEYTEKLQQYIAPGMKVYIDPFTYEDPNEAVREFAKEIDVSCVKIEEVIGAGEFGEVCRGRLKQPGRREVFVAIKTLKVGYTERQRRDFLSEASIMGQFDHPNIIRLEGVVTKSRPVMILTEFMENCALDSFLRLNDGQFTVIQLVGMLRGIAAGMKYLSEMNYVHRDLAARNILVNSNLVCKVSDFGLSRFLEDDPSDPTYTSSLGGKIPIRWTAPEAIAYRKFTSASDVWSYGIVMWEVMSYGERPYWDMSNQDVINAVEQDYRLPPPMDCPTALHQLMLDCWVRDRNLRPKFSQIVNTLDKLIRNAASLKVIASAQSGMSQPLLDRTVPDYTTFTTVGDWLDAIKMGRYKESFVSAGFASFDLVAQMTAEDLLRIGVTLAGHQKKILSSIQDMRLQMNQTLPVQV
As to conditions: at 1 µM.

For experiment [10], the target named is T4, Ephrin type-B receptor 3 (Homo sapiens). As to conditions: at 10 µM.
Experiment [11] concerns the target T5, Ephrin type-B receptor 4 (Homo sapiens) (UniProt P54760).
T5 sequence (whole entry): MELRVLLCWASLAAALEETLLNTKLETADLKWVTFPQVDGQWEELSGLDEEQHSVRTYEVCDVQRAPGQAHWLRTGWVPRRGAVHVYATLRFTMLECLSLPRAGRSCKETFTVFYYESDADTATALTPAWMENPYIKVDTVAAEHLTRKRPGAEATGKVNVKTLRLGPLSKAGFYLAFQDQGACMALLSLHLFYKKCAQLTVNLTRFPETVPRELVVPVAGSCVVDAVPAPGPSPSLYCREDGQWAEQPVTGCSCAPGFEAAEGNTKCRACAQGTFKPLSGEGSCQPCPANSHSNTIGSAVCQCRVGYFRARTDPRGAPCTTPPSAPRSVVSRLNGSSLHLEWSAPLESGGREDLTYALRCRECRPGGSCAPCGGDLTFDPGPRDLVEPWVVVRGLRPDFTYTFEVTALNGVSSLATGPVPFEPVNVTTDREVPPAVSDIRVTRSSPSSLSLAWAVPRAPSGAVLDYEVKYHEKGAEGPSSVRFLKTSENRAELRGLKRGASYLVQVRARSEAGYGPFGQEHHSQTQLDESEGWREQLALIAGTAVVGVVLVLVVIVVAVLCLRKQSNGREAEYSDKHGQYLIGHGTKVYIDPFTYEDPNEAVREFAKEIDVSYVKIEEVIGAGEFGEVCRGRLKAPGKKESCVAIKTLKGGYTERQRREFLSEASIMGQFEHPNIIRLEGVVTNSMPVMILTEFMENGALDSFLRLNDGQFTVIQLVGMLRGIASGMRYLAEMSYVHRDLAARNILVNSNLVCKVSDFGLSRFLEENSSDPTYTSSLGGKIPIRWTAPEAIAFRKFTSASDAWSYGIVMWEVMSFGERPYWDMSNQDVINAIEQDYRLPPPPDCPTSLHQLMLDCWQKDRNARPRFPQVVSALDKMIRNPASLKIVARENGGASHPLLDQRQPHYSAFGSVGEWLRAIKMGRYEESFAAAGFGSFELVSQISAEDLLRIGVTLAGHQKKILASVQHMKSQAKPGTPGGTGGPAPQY
As to conditions: at 1 µM.

For experiment [12], the target named is T5, Ephrin type-B receptor 4 (Homo sapiens). Conditions: at 10 µM.
Experiment [13] addresses Receptor tyrosine-protein kinase erbB-4 (Homo sapiens) (UniProt Q15303). Conditions: at 1 µM.
For experiment [14] the target is unchanged. Conditions: at 10 µM.
The target in experiment [15] is Focal adhesion kinase 1 (Homo sapiens) (UniProt Q05397). Conditions: at 1 µM.
Sequence of Focal adhesion kinase 1 (Homo sapiens) (Q05397 2-1052 limits assumed): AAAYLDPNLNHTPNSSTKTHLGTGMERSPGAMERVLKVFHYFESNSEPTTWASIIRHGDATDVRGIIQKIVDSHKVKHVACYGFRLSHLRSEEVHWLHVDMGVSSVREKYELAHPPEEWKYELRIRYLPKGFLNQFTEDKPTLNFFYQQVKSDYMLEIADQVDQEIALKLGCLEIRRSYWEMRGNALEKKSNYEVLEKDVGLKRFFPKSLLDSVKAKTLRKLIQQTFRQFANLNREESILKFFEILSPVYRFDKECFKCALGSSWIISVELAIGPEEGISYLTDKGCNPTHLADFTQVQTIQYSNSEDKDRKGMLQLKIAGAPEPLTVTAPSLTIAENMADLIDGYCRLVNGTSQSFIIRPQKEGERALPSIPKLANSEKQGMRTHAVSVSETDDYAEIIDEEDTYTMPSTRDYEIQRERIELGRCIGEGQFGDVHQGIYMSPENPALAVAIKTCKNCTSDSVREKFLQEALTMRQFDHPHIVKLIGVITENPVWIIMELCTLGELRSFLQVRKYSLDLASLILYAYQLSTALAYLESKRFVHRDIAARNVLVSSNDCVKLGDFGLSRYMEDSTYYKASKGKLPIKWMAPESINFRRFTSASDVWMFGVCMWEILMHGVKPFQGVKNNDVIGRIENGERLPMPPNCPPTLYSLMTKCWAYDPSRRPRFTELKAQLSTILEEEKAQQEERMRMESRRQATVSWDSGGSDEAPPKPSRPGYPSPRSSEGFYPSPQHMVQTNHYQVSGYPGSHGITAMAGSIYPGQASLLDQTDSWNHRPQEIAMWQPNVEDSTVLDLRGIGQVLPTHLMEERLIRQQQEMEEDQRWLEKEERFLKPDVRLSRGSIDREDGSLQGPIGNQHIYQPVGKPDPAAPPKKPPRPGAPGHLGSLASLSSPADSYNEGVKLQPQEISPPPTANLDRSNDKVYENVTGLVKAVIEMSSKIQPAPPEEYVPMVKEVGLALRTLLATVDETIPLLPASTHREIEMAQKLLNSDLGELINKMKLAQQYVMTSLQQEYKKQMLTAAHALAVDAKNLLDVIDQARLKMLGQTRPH

Sequence of Ephrin type-A receptor 7 (Homo sapiens) (Q15375 28-998 limits assumed): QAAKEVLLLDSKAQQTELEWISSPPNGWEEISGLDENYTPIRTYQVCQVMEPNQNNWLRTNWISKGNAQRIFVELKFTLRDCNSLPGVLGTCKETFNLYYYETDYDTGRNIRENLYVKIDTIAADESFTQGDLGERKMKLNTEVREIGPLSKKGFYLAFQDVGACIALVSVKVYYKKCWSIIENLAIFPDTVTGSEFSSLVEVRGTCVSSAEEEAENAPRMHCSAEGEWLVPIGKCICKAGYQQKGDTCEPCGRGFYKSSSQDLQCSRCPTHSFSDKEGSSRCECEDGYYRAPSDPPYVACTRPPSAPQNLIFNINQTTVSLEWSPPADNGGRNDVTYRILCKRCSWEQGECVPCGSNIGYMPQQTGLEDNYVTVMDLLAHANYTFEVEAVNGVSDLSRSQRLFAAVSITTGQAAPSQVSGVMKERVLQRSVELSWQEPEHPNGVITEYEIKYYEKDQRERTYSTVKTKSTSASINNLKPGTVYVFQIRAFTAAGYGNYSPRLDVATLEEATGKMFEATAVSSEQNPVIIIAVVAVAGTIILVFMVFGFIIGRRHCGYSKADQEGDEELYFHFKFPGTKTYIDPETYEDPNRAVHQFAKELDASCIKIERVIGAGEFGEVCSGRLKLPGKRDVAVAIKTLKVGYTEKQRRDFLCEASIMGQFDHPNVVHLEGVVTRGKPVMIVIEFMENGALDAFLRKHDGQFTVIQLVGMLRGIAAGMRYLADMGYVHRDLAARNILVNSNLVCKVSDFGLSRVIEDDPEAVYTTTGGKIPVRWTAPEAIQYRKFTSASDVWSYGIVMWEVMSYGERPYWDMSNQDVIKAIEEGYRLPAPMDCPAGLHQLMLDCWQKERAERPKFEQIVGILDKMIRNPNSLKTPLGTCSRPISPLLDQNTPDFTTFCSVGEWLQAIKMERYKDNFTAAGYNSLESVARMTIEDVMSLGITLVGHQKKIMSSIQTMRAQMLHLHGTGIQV
Sequence of Receptor tyrosine-protein kinase erbB-4 (Homo sapiens) (Q15303 whole entry): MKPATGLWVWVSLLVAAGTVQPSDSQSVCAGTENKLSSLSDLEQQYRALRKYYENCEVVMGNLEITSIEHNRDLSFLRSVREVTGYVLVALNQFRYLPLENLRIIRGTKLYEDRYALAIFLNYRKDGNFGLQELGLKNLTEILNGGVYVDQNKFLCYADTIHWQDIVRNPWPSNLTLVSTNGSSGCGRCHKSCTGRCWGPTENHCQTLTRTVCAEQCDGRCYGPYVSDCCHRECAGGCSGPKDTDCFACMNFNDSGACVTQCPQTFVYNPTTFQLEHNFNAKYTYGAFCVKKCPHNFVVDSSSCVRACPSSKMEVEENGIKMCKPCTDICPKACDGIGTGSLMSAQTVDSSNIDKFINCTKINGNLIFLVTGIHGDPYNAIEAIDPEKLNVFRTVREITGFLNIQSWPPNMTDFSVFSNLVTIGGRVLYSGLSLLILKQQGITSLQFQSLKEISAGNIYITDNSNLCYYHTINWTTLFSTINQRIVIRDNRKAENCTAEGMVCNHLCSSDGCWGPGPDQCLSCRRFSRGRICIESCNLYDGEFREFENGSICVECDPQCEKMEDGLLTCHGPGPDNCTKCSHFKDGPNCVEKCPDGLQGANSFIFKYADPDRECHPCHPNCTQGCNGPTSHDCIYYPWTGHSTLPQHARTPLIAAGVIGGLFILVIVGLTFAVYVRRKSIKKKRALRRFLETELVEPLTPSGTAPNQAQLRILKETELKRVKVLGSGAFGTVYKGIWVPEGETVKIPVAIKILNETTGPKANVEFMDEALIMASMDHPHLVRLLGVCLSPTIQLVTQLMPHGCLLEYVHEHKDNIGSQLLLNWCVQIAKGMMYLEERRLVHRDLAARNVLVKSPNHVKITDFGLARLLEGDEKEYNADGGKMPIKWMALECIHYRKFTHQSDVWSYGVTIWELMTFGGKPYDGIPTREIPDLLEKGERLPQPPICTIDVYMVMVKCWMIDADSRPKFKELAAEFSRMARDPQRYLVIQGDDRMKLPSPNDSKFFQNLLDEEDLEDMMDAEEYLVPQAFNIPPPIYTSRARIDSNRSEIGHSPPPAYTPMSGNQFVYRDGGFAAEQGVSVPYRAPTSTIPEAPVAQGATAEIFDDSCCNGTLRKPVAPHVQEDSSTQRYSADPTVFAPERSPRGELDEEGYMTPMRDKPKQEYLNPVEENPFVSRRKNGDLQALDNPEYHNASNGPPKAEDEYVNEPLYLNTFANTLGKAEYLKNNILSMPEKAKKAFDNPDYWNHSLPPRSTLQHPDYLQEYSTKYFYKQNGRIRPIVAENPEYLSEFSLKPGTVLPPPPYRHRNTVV
Sequence of Ephrin type-A receptor 4 (Homo sapiens) (P54764 whole entry): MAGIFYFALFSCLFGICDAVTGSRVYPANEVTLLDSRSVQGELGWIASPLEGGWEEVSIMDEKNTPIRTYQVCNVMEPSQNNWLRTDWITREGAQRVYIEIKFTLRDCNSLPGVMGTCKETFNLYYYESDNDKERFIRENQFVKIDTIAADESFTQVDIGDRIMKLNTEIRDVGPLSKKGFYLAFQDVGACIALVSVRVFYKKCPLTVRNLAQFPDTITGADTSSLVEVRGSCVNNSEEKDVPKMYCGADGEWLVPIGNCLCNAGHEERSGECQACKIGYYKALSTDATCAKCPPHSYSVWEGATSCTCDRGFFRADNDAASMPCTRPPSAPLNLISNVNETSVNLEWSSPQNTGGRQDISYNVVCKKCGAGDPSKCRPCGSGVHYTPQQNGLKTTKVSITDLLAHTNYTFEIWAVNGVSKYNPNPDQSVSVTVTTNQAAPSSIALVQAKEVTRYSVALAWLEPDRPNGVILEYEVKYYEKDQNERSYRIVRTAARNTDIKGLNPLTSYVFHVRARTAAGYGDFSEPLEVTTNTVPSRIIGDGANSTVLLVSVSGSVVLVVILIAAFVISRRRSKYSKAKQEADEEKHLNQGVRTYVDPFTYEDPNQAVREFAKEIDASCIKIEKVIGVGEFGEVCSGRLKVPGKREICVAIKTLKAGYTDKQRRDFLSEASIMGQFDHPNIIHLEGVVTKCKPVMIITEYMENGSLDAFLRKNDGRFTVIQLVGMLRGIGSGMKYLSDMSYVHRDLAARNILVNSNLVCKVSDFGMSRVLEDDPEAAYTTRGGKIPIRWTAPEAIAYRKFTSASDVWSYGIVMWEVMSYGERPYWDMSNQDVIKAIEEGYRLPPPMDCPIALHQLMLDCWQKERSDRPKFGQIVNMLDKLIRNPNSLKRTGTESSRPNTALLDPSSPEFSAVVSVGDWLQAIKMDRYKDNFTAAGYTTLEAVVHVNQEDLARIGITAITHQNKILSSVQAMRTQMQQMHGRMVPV

A word on the residual activity: it is the signal under treatment as a percentage of the control signal. Take `CN(C)S(=O)(=O)c1ccc2c(c1)/C(=C/c1cc3c([nH]1)CCCC3)C(=O)N2`: the residual activity turned out to be 77% in experiment [1]; 92% in [2]; 94% in experiment [3]; 79% in experiment [4]; 96% in experiment [5]; 85% in [6]. In addition, the residual activity in experiment [7] is 73%; in experiment [8] it was 64%; in [9], 120% (inactive); in experiment [10], 94%; in [11] it was 70%; in experiment [12], 69%. Also, the residual activity in experiment [13] worked out at 88%; in experiment [14], 82%; in [15], 21%.
